Activity change, negative = inhibition data for 44 molecules are collected here from PubChem BioAssay AID504810 (National Center for Advancing Translational Sciences (NCATS), 2011).

Among all 330,000 compounds or so, about 670 (0.2%) were called active. This is one part of a sample in which actives are shown more often than they occur. Unmarked numbers belong to inactive results.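 How the source made its calls: active means activity change below a set negative limit, meaning inhibition stronger than a set level (cut at about -70% in these data); inconclusive means activity change between two set negative limits; inactive means the rest.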
On the % scale 0 is the no-effect control and ±100 the full control effect.

Sequence of Thyrotropin receptor (Homo sapiens) (P16473 whole entry, looked up): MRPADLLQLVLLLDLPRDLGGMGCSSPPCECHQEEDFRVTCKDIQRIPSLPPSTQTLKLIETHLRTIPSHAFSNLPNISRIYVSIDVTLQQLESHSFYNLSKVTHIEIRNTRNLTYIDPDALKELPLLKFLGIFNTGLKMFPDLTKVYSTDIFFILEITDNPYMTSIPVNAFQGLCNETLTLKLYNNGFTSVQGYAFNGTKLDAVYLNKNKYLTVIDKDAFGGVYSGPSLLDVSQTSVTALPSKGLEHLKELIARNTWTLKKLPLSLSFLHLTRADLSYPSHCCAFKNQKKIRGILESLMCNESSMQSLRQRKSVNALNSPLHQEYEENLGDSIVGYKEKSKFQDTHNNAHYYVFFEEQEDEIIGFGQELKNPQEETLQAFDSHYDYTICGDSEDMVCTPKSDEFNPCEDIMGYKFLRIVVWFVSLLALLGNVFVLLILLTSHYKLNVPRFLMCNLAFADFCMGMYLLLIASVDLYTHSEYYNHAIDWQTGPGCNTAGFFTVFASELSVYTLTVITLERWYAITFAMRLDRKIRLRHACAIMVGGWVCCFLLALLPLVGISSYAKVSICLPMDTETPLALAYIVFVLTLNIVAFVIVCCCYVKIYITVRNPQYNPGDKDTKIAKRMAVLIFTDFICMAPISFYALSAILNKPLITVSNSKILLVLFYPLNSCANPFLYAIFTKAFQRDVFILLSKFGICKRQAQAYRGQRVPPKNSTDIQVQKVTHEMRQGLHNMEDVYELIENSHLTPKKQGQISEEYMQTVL

This test deals with Thyrotropin receptor (Homo sapiens) (UniProt P16473). Briefly: Antagonists of the Thyroid Stimulating Hormone Receptor: HTS campaign. The conditions noted are these: TSHR-expressing cells, TSH-stimulated cAMP HTRF, 2 h; at 11.5 µM; stronger effect = lower value. Summed up:
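Read-out is FRET at 665 nm (cryptate excitation 337 nm) from a cryptate-tagged anti-cAMP antibody, competed by cell cAMP against cAMP-d2. Compounds are tested on freshly harvested TSHR cells challenged with 4nM TSH (EC80) for 2 hours at 37 deg C.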
(TR-FRET usually uses a lanthanide donor and a delayed reading to cut background.)
For the molecule `CC12CCC(C(=O)N(NC(=O)c3ccccc3O)C1=O)C2(C)C` (centres undefined), the activity change, negative = inhibition was 68.7%. Turning to `Nc1ncnc2c1c(I)cn2[C@@H]1C[C@H](N)[C@@H](O)[C@H]1O`, the activity change, negative = inhibition was -18%. As for `O=C(Nc1ccccc1Cl)/C(Cl)=C(\Cl)S(=O)c1ccccc1` (centres undefined), the figure is -71.3% (active); as for `CC1(C)O[C@@H]2[C@H](O1)[C@@H](CO)O[C@H]2n1c(N2CCCCC2)nc2c(N)ncnc21`, -5.04%; as for `Cc1ccc(C)c(N(CC(=O)NCc2ccco2)C(=O)CCC(=O)Nc2ccccn2)c1`, 0.465%. For `O=C(NC(Nc1nc2ccc([N+](=O)[O-])cc2s1)(C(F)(F)F)C(F)(F)F)c1ccccc1`, the activity change, negative = inhibition is -78.9% (active). As for `COc1ccc(C(=O)NCC2CCCN2S(=O)(=O)c2cccs2)cc1OC` (centres undefined), the figure is 4.47%; as for `COc1cccc(CCNC(=O)COc2cccc3c2OC(C)(C)C3)c1`, -10.3%; as for `CC(Oc1ccccc1)C(=O)NN1Cc2ccccc2C1=N` (centres undefined), 8.16%. Consider `Cc1cc(C)c2c(-c3ccc(F)cc3)c(C#N)c(=O)n(C)c2n1`, for which the activity change, negative = inhibition was -4.99%. For `NC(=O)C1(N2CCCCC2)CCN(C(=O)c2ccc(C#Cc3ccccc3)o2)CC1` the value was -75.1% (active).

On to `CCCCC(C(=O)NC(C)(C)C)N(Cc1ccccc1)C(=O)c1snc(C(N)=O)c1N` (centres undefined), for which the activity change, negative = inhibition is -2.07%. On to `CCOC(=O)C1(Cc2ccccc2C)CCCN(C(=O)CN2C(=O)CSC2=O)C1` (centres undefined), for which the activity change, negative = inhibition is 28.6%. As for `CN1CCCc2cc(C#N)c(=O)[nH]c21`, the activity change, negative = inhibition was 4.52%. As to `Cn1c2cc(B(O)O)sc2c2cnn(Cc3ccccc3F)c(=O)c21`, the activity change, negative = inhibition was -27.6%. Turning to `O=C(NNC(=O)c1cc(-c2ccccc2Cl)nc2ccccc12)c1csc(N2CCOCC2)n1`, the activity change, negative = inhibition was 0.138%. In the case of `O=C1C=C(c2cccc(Cl)c2O)C[C@@H](c2ccc(F)cc2)C1`, the activity change, negative = inhibition is -23%.

In the case of `COc1ccc(CNC(=O)c2nnn(CC(=O)Nc3cc(C)cc(C)c3)c2N)cc1`, the activity change, negative = inhibition is 5.35%. Regarding `O=[N+]([O-])c1cc(Br)c(O)c(/C=N/Nc2nc3ccccc3s2)c1`, the activity change, negative = inhibition was -87.3% (active). For the molecule `CN(C)c1cc2c(Nc3ccc4c(cnn4Cc4ccccc4)c3)ncnc2cn1`, the activity change, negative = inhibition was -17.2%. Consider `NC1CCN(O)C1=O` (centres undefined), for which the activity change, negative = inhibition was 5.61%. Consider `COc1ccc(CCNCc2c(-c3ccccc3)n(C)c3ccccc23)cc1`, for which the activity change, negative = inhibition is 5.27%. Regarding `Cc1ccc(S(=O)(=O)c2c[nH]c3ccc(Cl)cc3c2=O)cc1`, the activity change, negative = inhibition is -9.54%.

For the molecule `CN(C)c1ccc(CNC(=O)CN2C(=O)COc3ccc(S(=O)(=O)N4CCCC4)cc32)cc1`, the activity change, negative = inhibition is -5.17%. For `Cc1cccc(C(=O)NNC(=O)CSc2nnc(C(C)C)n2C)c1`, the activity change, negative = inhibition is 2.38%.

Turning to `Cc1cc(NC(=O)CN2C(=O)NC(C)(CCc3ccccc3)C2=O)no1` (centres undefined), the activity change, negative = inhibition was 10.4%. Take `O=C(CN1C(=O)CSC1=O)N1CCCC(Nc2ccc(F)cc2)C1` (centres undefined): the activity change, negative = inhibition is -1.23%. As for `CCN(CC(=O)Nc1ccccc1C(F)(F)F)C(=O)CSCc1c(C)noc1C`, the figure is 4.59%; as for `Cc1cccc(C)c1NC(=O)CSc1nc2c([nH]1)c(=O)n(C)c(=O)n2C`, -2.1%; as for `COc1ccc(S(=O)(=O)n2cnc3ccccc32)c(C)c1`, -81.3% (active). For `CC(=O)c1nn(-c2cccc(Br)c2)cc1C(=O)c1cccc2ccccc12`, the activity change, negative = inhibition was 7.96%. On to `CCC(C)NC(=O)C1CCC(=O)N1Cc1ccc(C)cc1` (centres undefined), for which the activity change, negative = inhibition is 1.98%.

For `Cc1cc(C)n2nc(C(=O)N(C)C(c3ccccc3)c3ccccc3)nc2n1`, the activity change, negative = inhibition was 0.111%.

As for `CCc1nonc1NC(=O)c1oc2ccc(Cl)cc2c1C`, the activity change, negative = inhibition was 3.96%. Regarding `CCOC(CNC(=O)C(=O)NCC(c1ccco1)N1CCN(c2ccc(OC)cc2)CC1)OCC` (centres undefined), the activity change, negative = inhibition is 0.959%.

`C/C(=N\NC(=O)c1cc(-c2ccc(O)cc2)nc2ccccc12)c1cccnc1`: the activity change, negative = inhibition was 0.505%. For the molecule `CCc1ccccc1NC(=O)CN(C)C(=O)COc1ccc(C)nc1[N+](=O)[O-]`, the activity change, negative = inhibition was 4.86%.

Consider `CCN(c1ccccc1)S(=O)(=O)c1cc(C(=O)NCc2ccccn2)ccc1C`, for which the activity change, negative = inhibition is 0.209%. On to `O=C1CCC(C(=O)N2CCCCO2)CN1Cc1cccc(C(F)(F)F)c1` (centres undefined), for which the activity change, negative = inhibition was 15.4%. As for `CCOc1ccc(C(=O)NC2CCN(CC(=O)NCc3cccs3)CC2)cc1`, the activity change, negative = inhibition is 1.48%. As for `Cc1cc(CNC(=O)c2cccc([N+](=O)[O-])c2)c2ccccc2n1`, the activity change, negative = inhibition was -9.8%. For `CC(NC(=O)c1cc(=O)[nH]c2ccccc12)c1ccc(F)cc1F` (centres undefined) the value was -93% (active); for `COc1cc(C2NC(=O)NC(c3ccccc3)=C2C(C)=O)c(Br)cc1OCC(N)=O` (centres undefined), -8.27%; for `COc1ccc(CCNC2=CC(=O)CC(C)(C)C2)cc1`, -4.33%.
